Data published in PubChem BioAssay AID1457 (National Center for Advancing Translational Sciences (NCATS), 2008).
In all, about 210,000 compounds went through this assay and about 730 (0.35%) were called active. Another 1% or so got no clear call; they are omitted. This excerpt belongs to a sample that is enriched for actives. Unmarked numbers belong to inactive results. The call rests on the fitted dose curve; in most records, active means well fitted inhibition curve with a large enough effect; inconclusive means small, poorly fitted or top-dose-only effect; inactive means no such curve, though single readings can be large or run the other way.

Assay: qHTS Assay for Identifying the Cell-Membrane Permeable IMPase Inhibitors: Potentiation with Lithium;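 further: IP1 builds up when IMPase is blocked and the TR-FRET signal falls; nearly all actives have a fitted effect of over 50% in size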;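 on activity, negative = IMPase inhibition: plate controls were basal vehicle for no effect and high inhibitor control for full effect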
Settings: CHO-M1 cells, IP1 TR-FRET (IP-One), carbachol + lithium; series mostly up to 59.4 µM; activity, negative = IMPase inhibition: at the top concentration
Method in brief: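 Lithium-sensitised IP1 accumulation assay; M1-expressing CHO cells treated 30 min at 37C with compound. Competitive antibody detection by time-resolved FRET followed a 10 min room-temperature lysis step.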
Potency means the concentration at half of the fitted maximal effect.

Structure (SMILES)	activity, negative = IMPase inhibition	Potency
COCCN1C(=O)N[C@@H](CCc2ccccc2)[C@H](C(C)=O)[C@H]1C	-3.57%	–
O=C(c1ccco1)N1CCC2(CC1)CCN(c1ncccn1)CC2	2.75%	–
C=CCC(C)(O)c1ccco1 (stereo not given)	12.8%	–
CNc1nccc(-c2ccc(Cl)cc2)c1C#N	-2.1%	–
COc1ccc(-c2nc3c(c4c2C[C@H](c2ccccc2)OC4)CN(C(=O)c2cccnc2)CC3)c(C)c1	2.33%	–
Cc1nc2cc(NC(=O)CSc3nc4c(C)cccc4cc3C#N)ccc2s1	–	11.2 µM (active)
O=c1c(O)c(Br)ccc2c(Br)c(O)c(O)c(O)c12	38.1%	–
C[C@@]12CCC(=O)C=C1CC[C@H]1C2[C@@H](O)C[C@]2(C)[C@@H]1CC[C@@]2(O)C(=O)COC(=O)C1CCCC1 (stereo not given in full)	-5%	–
COc1ccc(OC)c(-n2c(=S)[nH]c3cc(C(=O)N4CCCCC4)ccc3c2=O)c1	9.2%	–
COC(=O)CC1c2ccccc2C(Cc2ccc(OC)cc2)=C(C)N1C(=O)OC (stereo not given)	3.73%	–
S=c1nccc(-c2cc(Cl)sc2Cl)[nH]1	–	11.2 µM (active)
O=C1C=C(c2ccccc2)CCC1	12.3%	–
CCN1C(=O)N[C@@H](CCc2ccccc2)C(C(=O)OC)=C1C	4.15%	–
CSc1ccc(C#N)cc1NC(=O)c1cccc(Cl)c1	-4.13% [at 38.3 µM]	–
C[C@H]1Cc2c(-c3ccccc3)nc3c(c2CO1)CN(S(=O)(=O)c1ccc(Cl)c2nonc12)CC3	7.59%	–
C/C(Nc1ccc2oc(=O)ccc2c1)=C1/C(=O)CC2[C@@H]1C2(C)C (stereo not given in full)	19%	–
COCOc1cc(OC)ccc1C(=O)/C=C/c1ccc([N+](=O)[O-])cc1	-13.9%	–
Cc1ccc(-c2cccc([C@H]3[C@@H]4C=CC[C@@H](C)[C@@H]4C(=O)N3Cc3ccccc3)c2)cc1	10%	–
CCOC(=O)C1=NO[C@@]2(C=C(Br)C(=O)[C@H]3O[C@H]32)C1	–	inactive
COC(=O)N1C(/C=C/C=C/c2ccc(OC)cc2)=Cc2ccccc2C1CC(C)=O (stereo not given)	5.89%	–
O=C1OCCN1C(=O)[C@H]1[C@H](c2ccc(F)cc2)C(c2ccccc2)=NN1c1ccc(Br)cc1	0.301%	–
CN(C)[C@@H]1C(=O)C(C(N)=O)=C(O)[C@@]2(O)C(=O)C3=C(O)c4c(O)ccc(Cl)c4[C@@H](O)[C@H]3C[C@@H]12	–	3.98 µM (active)
Nc1c(C(=O)NCc2ccccc2)sc2nc3c(cc12)C(=O)CCC3	-0.997% [at 38.3 µM]	–

Structure (SMILES)	activity, negative = IMPase inhibition	Potency
COC(=O)CCCC1=CC2=CC(=O)C(C)(OC(=O)c3cccs3)C(=O)C2=CN1CC1CC1 (stereo not given)	4.7%	–
C/C=C(\C)C(=O)O[C@H]1CC(C)=C2C(=O)C=C(C)C2[C@@H]2OC(=O)[C@@](C)(OC(=O)C=C(C)C)C21 (stereo not given in full)	–	inactive
C=CCN1C=C2C(=O)C(C)(OC(=O)CCc3ccccc3)C(=O)C=C2C=C1c1ccc(C#N)cc1 (stereo not given)	-2.86%	–
COCc1cc(C)nc(SCC(=O)Nc2cccc(C)c2)c1C#N	–	22.4 µM (active)
COC(=O)C1=C(C(=O)OC)[C@@H]2N(C)c3ccccc3[C@@]23C[C@@H](C(=O)OC)N(C(C)=O)C3=N1	-5.12%	–
CCC(C)[C@@H](N)C(=O)O (stereo not given in full)	-2.45%	–
CCOC(=O)c1c(C)[nH]c(=S)c(C#N)c1-c1ccccc1	–	12.6 µM (active)
Cc1cccc([C@H]2[C@@H]3C=CC[C@@H](C)[C@@H]3C(=O)N2Cc2ccccc2)c1	6.4%	–
CC(=O)[C@H](C(c1ccccc1)N1CCOCC1)N1CCOCC1 (stereo not given in full)	-10.4%	–
COC(=O)c1c(-c2cccs2)csc1NC(=O)CSc1ncnc2sc(C)c(C)c12	–	28.2 µM (active)
COC(=O)CSc1nccc(-c2cccs2)n1	-12.7%	–
CCCCCCCC/C=C\CCCCCCCC(=O)NCC(=O)O	-4.73%	–
COc1ccc(-c2c(C)cc3oc(=O)cc(-c4ccccc4)c3c2C)cc1C=O	–	inactive
COc1cccc(CC(=O)N2CCc3nc(COc4ccccc4)c4c(c3C2)CO[C@@H](C)C4)c1	8.35%	–
CC(=O)c1sc(NC(=O)c2ccc(C)cc2)nc1C	–	12.6 µM (active)
N#Cc1ccccc1NC(=O)c1cccc(COc2ccc(Cl)cc2Cl)c1	–	8.91 µM (active)
O=C(CSc1nc2c(cnn2-c2ccc(F)cc2)c(=O)[nH]1)N1CCCCCC1	1.02%	–
Cc1cc2oc(=O)cc(-c3ccccc3)c2c(C)c1/C=C/c1ccc(F)cc1	-7.25%	–
O=C(c1ccco1)N1CCC2(CC1)CN(c1ncccn1)C2	-29.1%	–
C=CCN(CC=C)S(=O)(=O)c1ccc(C(=O)Nc2sc3c(c2C(N)=O)CCCCC3)cc1	–	10 µM (active)
CCCCC[C@H](O)/C=C/[C@@H]1[C@@H](CC(=O)CCC(=O)O)[C@@H](O)C[C@H]1O	17.9%	–
Cc1cc(C)n(-c2nc(SCC(=O)N3CCCC3)c3c4c(sc3n2)CCCC4)n1	16.9%	–
CSc1ncnc2sc(C)c(C)c12	1.83%	–

Structure (SMILES)	activity, negative = IMPase inhibition	Potency
CC[C@@]12C=C(/C=C/c3ccccc3)[C@](CC)(C1)[C@H](c1ccccc1)CC2=O	10.1%	–
COc1ccccc1C1/C(=C(/O)c2ccc(OC(C)C)cc2)C(=O)C(=O)N1c1cc(C)on1 (stereo not given)	6.7% [at 38.3 µM]	–
O=C1CCC[C@@H]2CC(N3CCCCC3)C[C@@H]3CCN1[C@H]23 (stereo not given in full)	16.1%	–
COC(=O)c1ccc(CSc2nc3ccccc3c(=O)n2-c2cccc(OC)c2)o1	1.82% [at 38.3 µM]	–
O=C1OCCN1C(=O)[C@H]1[C@H](c2ccccc2)C(c2ccc(F)cc2)=NN1c1ccccc1	-13.4%	–
CC(C)C[C@H](NC(=O)[C@H](O)[C@H](N)Cc1ccccc1)C(=O)O	-2.42%	–
Cc1csc(-c2coc3cc(O[C@@H]4O[C@H](CO)[C@@H](O)[C@@H](O)[C@H]4O)ccc3c2=O)n1	7.9%	–
S=C(NCCCc1cnc[nH]1)NCCCN(Cc1ccc(Cl)c(Cl)c1)c1ccc(Br)cn1	2.14%	–
Cc1nnc(NC(=O)CSc2nc(C3CCCCC3)nc3ccccc23)s1	–	6.31 µM (active)
CC(C)c1cnc(NC(=O)Cc2ccccc2)s1	-1.45%	–
CC(=O)c1cc(NC(=O)c2ccccc2)c(=O)oc1/C=C/N(C)C	17.6% [at 38.3 µM]	–
O=C(COC(=O)c1ccccc1)Nc1ccccc1Sc1ccccc1	2.86%	–
O=C(COC(=O)Cn1cnc2ccccc21)Nc1cccc2c1C(=O)c1ccccc1C2=O	16.9%	–
COc1ccc(-c2nc(-c3ccccc3)oc2Nc2ccc3ccccc3c2)cc1	19.9%	–
O=C(NCc1cccs1)c1cc(-c2ccccn2)nc2ccc(Br)cc12	–	6.31 µM (active)
CC1(OC(=O)c2ccc(Cl)nc2)C(=O)Cc2cc(-c3ccsc3)ncc2C1=O (stereo not given)	–	inactive
Cc1cc(C)c(C#N)c(SCC(=O)Nc2ccccc2)n1	-12.8%	–
C=CCN(CC=C)S(=O)(=O)c1ccc(C(=O)Nc2nc3c(s2)CCc2ccccc2-3)cc1	6.49%	–
Cc1ccccc1OC/C(O)=C(\C#N)c1nc2ccccc2[nH]1	–	12.6 µM (active)
C=C(C(C)=O)C(O)c1cccs1 (stereo not given)	-3.84%	–
CCOC(=O)C1=C(C(=O)OCC)C(C(=O)OCC)N(S(=O)(=O)C(F)(F)F)c2ccccc21 (stereo not given)	2.92%	–
COc1cccc(-n2c(=S)[nH]c3c(oc4ccccc43)c2=O)c1	–	12.6 µM (active)
Cc1sc2ncnc(Sc3nc4ccccc4s3)c2c1C	–	14.1 µM (active)

Structure (SMILES)	activity, negative = IMPase inhibition	Potency
Cc1cc2oc(=O)cc(-c3ccccc3)c2c(C)c1-c1ccc(OC(F)(F)F)cc1	13.7%	–
COC(=O)C1=C(C(=O)OC)[C@@H]2Nc3ccccc3[C@@]23C[C@@H](C(=O)OC)N(S(=O)(=O)c2ccc([N+](=O)[O-])cc2)C3=N1	23.4%	–
O=C(NCc1ccccn1)c1cc(Br)ccc1Cl	5.27%	–
CC1=C2[C@@H](O)[C@H]([C@@H](C)C(=O)NCCC(C)C)CC[C@@]2(C)C=CC1=O	2.85%	–
O=C1c2cccc3cccc(c23)C(=O)N1CCCCCc1n[nH]c(=S)o1	-2.87%	–
O=C1OCCN1C(=O)[C@H]1[C@H](c2ccc(Cl)cc2)C(c2cccc(Cl)c2)=NN1c1ccc(Br)cc1	-6.47%	–
C=C(C(C)=O)C(O)c1ccc([N+](=O)[O-])cc1 (stereo not given)	39.2%	–
COc1ccc(-c2nc3c(c4c2C[C@H](c2ccccc2)OC4)CN(C(=O)C2CC2)CC3)c(C)c1	2.22%	–
c1ccc2sc(SCCSc3nc4ccccc4s3)nc2c1	-2.64%	–
CC(C)=CCN1CCC2(CCc3ccccc32)CC1	-23.8%	–
CC/C=C\C/C=C\C/C=C\C/C=C\C/C=C\C/C=C\CCC(=O)NCCc1ccc(O)c(O)c1	14.2%	–
COc1ccc(/C(O)=C2\C(=O)C(=O)N(Cc3ccco3)C2c2ccc(OC)cc2OC)cc1 (stereo not given)	-20.2% [at 38.3 µM]	–
C[C@H]1Cc2c(-c3ccccc3)nc3c(c2CO1)CN(C(=O)C1CC1)CC3	11.8%	–
COc1ccc(CC(N)C(=O)NC2C(O)[C@H](n3cnc4c(N(C)C)ncnc43)O[C@@H]2CO)cc1 (stereo not given in full)	0.536%	–
CCCCS(=O)(=O)N1C2=NC(C(=O)OC)=C(C(=O)OC)[C@@H]3N(Cc4ccccc4)c4ccccc4[C@]23C[C@H]1C(=O)OC	6.96%	–
CCCC(=O)n1nc(-c2ccccc2)nc1N	1.74%	–
O=C(Oc1ccccc1)Oc1ccc2c(c1)oc(=O)c1ccccc12	–	10 µM (active)
CC(=O)CC(c1ccccc1)C1C(=O)Oc2ccccc2C1=O (stereo not given)	0.184%	–
Cc1ccc(-c2csc(SCC(=O)Nc3cc(C)on3)n2)cc1	7.82%	–
Cc1ccc(C(=O)c2c(NC(=O)c3ccncc3)sc3c2CCCC3)cc1	42.5% [at 38.3 µM]	–
COC(=O)C1=C(C(=O)OC)[C@@H]2N(C)c3ccccc3[C@@]23C[C@@H](C(=O)OC)N(S(=O)(=O)c2cccs2)C3=N1	8.96%	–
CC(=O)c1sc(NC(=O)c2cccc3ccccc23)nc1C	-12.6% [at 38.3 µM]	–
CC(C)(C)OC(=O)NCCCCC1=CC2=CC(=O)C(C)(OC(=O)c3cccs3)C(=O)C2=CO1 (stereo not given)	18.1%	–

Structure (SMILES)	activity, negative = IMPase inhibition	Potency
COC(=O)C1=C(C(=O)OC)[C@@H]2N(Cc3ccccc3)c3ccccc3[C@@]23C[C@@H](C(=O)OC)N(S(=O)(=O)c2ccc(C(F)(F)F)cc2)C3=N1	9.75%	–
CC1=C(/C=C/C(C)=C/C=C/C(C)=C/C=C/C=C(C)/C=C/C=C(C)/C=C/C(=O)[C@]2(C)C[C@@H](O)CC2(C)C)C(C)(C)C[C@H](O)C1	–	inactive
O=C(Nc1ccnc(-c2ccncc2)n1)c1cccs1	5.99%	–
CO[C@@]12[C@@H](COC(N)=O)C3=C(C(=O)C(C)=C(N)C3=O)N1C[C@@H]1N[C@@H]12	17.2%	–
CC1(C)O[C@@H]2C[C@@H]3[C@H]4C[C@@H](F)C5=CC(=O)C=C[C@]5(C)[C@@]4(F)[C@@H](O)C[C@]3(C)[C@]2(C(=O)CO)O1	0.557%	–
COC(C)C(C(=O)OCC1=CCN2CC[C@H](O)[C@@H]12)C(C)C (stereo not given in full)	29.6%	–
COCc1cc(C)nc(Nc2cc(C)ccc2C)c1C#N	2.06% [at 38.3 µM]	–
CC(O)[C@@H](N)C(=O)O (stereo not given in full)	12%	–
CC(C)C1=CC2=CC[C@H]3[C@](C)(C(=O)O)CCC[C@]3(C)C2CC1 (stereo not given in full)	16%	–
COC(=O)C(C(=O)OC)[C@@H](NC=O)c1ccccc1	8.25%	–
COCCN1C=C2C(=O)C(C)(OC(=O)C3CCCC3)C(=O)C=C2C=C1c1ccsc1 (stereo not given)	0.622%	–
C[N+](C)(CCCCCC[N+](C)(C)CCCN1C(=O)c2cccc3cccc(c23)C1=O)CCCN1C(=O)c2cccc3cccc(c23)C1=O	–	10 µM (active)
CC(=O)c1sc(N/N=C\c2ccc(C)cc2)nc1C	5.69%	–
Cc1ccc2nc(-c3ccccn3)cc(C(=O)Nc3ccc4c(c3)OCO4)c2c1	4.54%	–
CC(=O)OC1C([N+]2(C)CCCCC2)C[C@H]2C3CC[C@H]4C[C@H](OC(C)=O)C([N+]5(C)CCCCC5)CC4(C)C3CCC12C (stereo not given in full)	27.8%	–
CC/C=C\C/C=C\C/C=C\C/C=C\C/C=C\C/C=C\CCC(=O)NC(C)C(=O)O (stereo not given)	18%	–
C=CC1=C2C=C(C3CC3)N(CC(C)C)C=C2C(=O)C(C)(OC(=O)c2ccco2)C1=O (stereo not given)	7.37%	–
CC1Cc2cc(/C(O)=C3\C(=O)C(=O)N(CCN4CCOCC4)C3c3ccccc3F)ccc2O1 (stereo not given)	–	10 µM (active)
COc1cc(OC)c2c(c1)OC(=O)CC2c1cc(OC)c(OC)c(OC)c1 (stereo not given)	23.6%	–
Cc1ccc(-c2cc(C(=O)NCc3cn(C)nc3C)c3cc(Br)ccc3n2)cc1	-14.7%	–
O=C(COC(=O)c1cccc(Br)c1)Nc1cccc2c1C(=O)c1ccccc1C2=O	–	11.2 µM (active)
COc1ccc(/C(O)=C2/C(=O)C(=O)N(c3nc(C)c(C)s3)C2c2ccco2)cc1 (stereo not given)	–	12.6 µM (active)
Cc1nonc1NC(=O)CSc1nc2ccccc2cc1C#N	-6.66%	–
